From PubChem BioAssay
tim23-1 inh: tim23-1 yeast growth inhibition; AID 463212; 330,000 tested, 1.3% active; S. cerevisiae tim23-1 growth, BacTiter-Glo luminescence, 24 h; inhibition, % at 20 µM;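 active = growth inhibition of the mutant yeast at or above 50%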;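 note: temperature-sensitive mutant grown at 25 °C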
PfHsp90 set2: inhibits growth of yeast expressing Plasmodium falciparum Hsp90; S. cerevisiae expressing PfHsp90, BacTiter-Glo ATP, 48 h; yeast lacking PDR1 and PDR3 efflux regulators; 310,000 tested, 0.32% active; inhibition, % at 9.4 µM; AID 504621;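 active = every replicate shows inhibition above about 80%, whatever the replicate mean, limit read from the data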
tim10-1 inh: tim10-1 yeast growth inhibition; 330,000 tested, 2.2% active; S. cerevisiae tim10-1 ts strain growth, BacTiter-Glo, 24 h; AID 463190; inhibition, % at 20 µM;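 active = inhibition of at least 40%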;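 note: mutant grown at 25 °C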
Beta2AR agonist: agonists of human beta-2 adrenergic receptor inducing internalization. P07550. Am2.2-beta2AR cells, FAP receptor internalization, flow cytometry. response, % (test concentration not listed). 340,000 tested, 0.43% active;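 active = response above a set limit, near 3 SD of response in nonfluorescent compounds, cut at about 42% in these data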
Target sequence (P07550 whole entry, looked up): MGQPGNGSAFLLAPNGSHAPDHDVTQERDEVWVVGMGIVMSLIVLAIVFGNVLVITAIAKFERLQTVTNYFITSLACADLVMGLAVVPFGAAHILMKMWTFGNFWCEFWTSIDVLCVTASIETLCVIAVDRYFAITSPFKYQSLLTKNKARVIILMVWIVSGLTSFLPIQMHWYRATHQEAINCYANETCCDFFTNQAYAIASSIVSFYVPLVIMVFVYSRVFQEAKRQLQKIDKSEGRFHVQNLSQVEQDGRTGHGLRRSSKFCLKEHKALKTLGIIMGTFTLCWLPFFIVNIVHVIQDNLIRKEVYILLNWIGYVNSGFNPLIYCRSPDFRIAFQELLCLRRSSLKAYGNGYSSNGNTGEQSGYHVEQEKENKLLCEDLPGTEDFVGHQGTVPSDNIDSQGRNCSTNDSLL
TIM10 inh: growth inhibitors of TIM10 yeast strain | S. cerevisiae TIM10 strain growth, BacTiter-Glo luminescence, 24 h | inhibition, % at 10 µM | 330,000 tested, 1.4% active | AID 463195;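 active = inhibition of 40% or more at the single tested concentration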;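 note: wild-type TIM10 isogenic control strain grown at permissive 25 °C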
tim10 confirm: TIM10 yeast growth inhibition, confirmed | shares compounds with TIM10 inh | S. cerevisiae tim10 strain growth, BacTiter-Glo luminescence, 24 h | inhibition, % at 10 µM | 4,600 tested, 63% active | AID 463215;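 active = inhibition of yeast growth at or above a set limit in either of two replicates at 10 µM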; note: this counterscreen used the strain with wild-type TIM10
A number is an active result; 0 = inactive; - = no result shown. Compounds with a hit are over-represented: about 3.8% of the library has one in this group of screens.

SMILES	tim23-1 inh	PfHsp90 set2	tim10-1 inh	Beta2AR agonist	TIM10 inh	tim10 confirm
CCNc1nnc(CCn2nc(C)c(Br)c2C)s1	0	0	0	0	0	-
CCC(C)(C)n1nnnc1C(c1ccc2ncccc2c1)N1CCCCCC1 (centres undefined)	0	0	0	0	43	0
CC(C)n1c(-c2ccccc2F)n[nH]c1=S	0	-	0	0	0	-
O=C1OCCN1C(=O)[C@H]1[C@H](c2ccccc2)C(c2ccc(F)cc2)=NN1c1ccc(Br)cc1	0	0	0	0	0	-
COc1ccc2[nH]c3c(c2c1)CCN1C(=O)C(CC(=O)NCCC2=CCCCC2)C[C@H](C(=O)N2CCCCC2)[C@@]31C (some centres undefined)	0	0	0	0	0	-
Cc1ccc2nc(N3CCN(C)CC3)c(C#N)cc2c1	0	-	0	0	0	-
Cc1[nH]c(C)c(C(=O)/C=C/c2ccc([N+](=O)[O-])cc2)c1C	0	0	0	0	0	-
CCSC1=N/C(=C\c2ccc(C(=O)O)cc2)C(=O)S1	0	0	0	0	0	-
CC(C)Oc1ccc(C(=O)Nc2ccc(N(C)C)cc2)cc1	0	0	0	0	50	0
Cc1cc(NC(=O)CSc2ccc3nnc(CCNC(=O)c4ccccc4)n3n2)no1	0	0	0	0	0	-
CC(C)CN1C(=O)C(=O)N(CC(=O)Nc2cc(Cl)ccc2Oc2ccccc2)C1=O	0	-	0	0	43	39
O=C(N/N=C/c1sc2ccccc2c1O)c1ccccc1	0	100	0	0	40	0
O=C(Oc1cc2oc(=O)c3c(c2cc1Cl)CCCC3)c1ccco1	0	0	0	0	51	32
Cc1ccc2nc(Cl)c3nnnn3c2c1	0	107	0	87	55	71
Nc1ccc(-c2nc3ccc(-c4nc5ccccc5o4)cc3[nH]2)cc1	0	0	0	0	55	0
CC(C)(C)C1CCc2[nH]c3ccccc3c(=O)c2C1 (centres undefined)	0	0	0	0	44	33
Oc1ccc(-c2nc3ccc4ccccc4c3c3c2CCC3)cc1O	0	98	0	0	41	36
Cc1ccc(C(=O)NC(C)C2CC3CCC2C3)c(C)c1 (centres undefined)	0	0	0	0	0	-
COc1ccc(/C(C)=N/NC(=S)NCCc2ccccc2)c(O)c1	0	0	0	0	43	37
COc1ccc(N=Nc2nc(-c3ccccc3)c(-c3ccccc3)[nH]2)cc1	0	0	0	0	41	0
Cc1ccc(-n2c(C)cc(/C([O-])=C(/C(=S)Nc3ccc(F)c(Cl)c3)[n+]3ccccc3)c2C)cc1	0	-	0	0	41	0
CC(Sc1nnc(COc2ccc(Cl)cc2)n1Cc1ccco1)C(=O)N1CCNC1=O (centres undefined)	0	-	0	0	0	-
O=C1OC(c2ccccc2)=C/C1=C/c1cccs1	0	0	0	0	46	0
O=C1CCNc2cc3ccccc3cc21	0	0	0	0	42	0
N/C(Cc1ccc(Cl)cc1)=N\OC(=O)c1cccc2ccccc12	0	128	0	0	75	76
SMILES	tim23-1 inh	PfHsp90 set2	tim10-1 inh	Beta2AR agonist	TIM10 inh	tim10 confirm
Cc1cccc(C(=O)N2CC(=O)Nc3ccc(F)cc3C2c2ccc(F)cc2)c1 (centres undefined)	0	0	0	0	0	-
Cc1ccc2[nH]c(C)c(/C=N/Nc3nc4ccccc4s3)c2c1	0	106	0	0	42	59
COCCN(C(=S)Nc1ccc(Cl)cc1OC)C1CCN(C(C)=O)CC1	0	0	0	0	0	-
CCN(CC)S(=O)(=O)c1ccc(NC(=O)CSc2nnc(-c3cccc(OC)c3)n2C)cc1	0	0	0	0	0	-
Cc1onc(-c2c(Cl)cccc2Cl)c1C(=O)N1CCN(c2ccccc2)CC1	0	0	0	0	42	0
Cc1cc(C)c(-n2c(C)cc(/C=C3/NC(=O)NC3=O)c2C)c(C)c1	0	-	0	-	52	0
Cc1ccc2c(CN3CCN(S(=O)(=O)c4ccccc4C(F)(F)F)CC3)cc(=O)oc2c1C	0	0	0	0	0	-
CC(=O)c1cccc(NC(=S)NC(=O)c2ccccc2)c1	0	0	0	0	0	-
COc1ccc(S(=O)(=O)n2nc(OC(=O)c3ccccc3Br)cc2N)cc1	0	0	0	0	50	0
COc1ccc(-c2nc(C#N)c(NCCc3ccccc3)o2)cc1OC	0	0	0	0	46	41
CCn1c(C)cc(/C=C2/SC(=S)NC2=O)c1C	0	0	0	0	44	0
Cc1ccc(NC(=S)NC(=O)C2CCCC2)c(Br)c1	0	0	0	0	41	35
CCOc1cc(N2CCOCC2)c(OCC)cc1NC(=O)c1ccccc1C	0	0	0	0	0	-
COc1ccc(C(=O)N/C(=C/c2ccc(Cl)cc2)C(=O)NCc2ccncc2)cc1	0	0	0	0	96	0
Nn1c(SCc2ccc(Br)cc2)nnc1-c1ccccn1	0	0	0	0	46	60
CN(Cc1ccc(Cl)cc1)C(=O)c1ccccc1SCC(=O)N1CCCC1	0	0	0	0	0	-
CCN(Cc1nc2ccccc2c(=O)[nH]1)C(=O)COc1ccccc1-c1ccccc1	0	0	0	0	0	-
O=C(Cn1cc(CNC(=O)C2CCCCC2)nn1)Nc1cc(C(F)(F)F)ccc1Cl	0	0	0	0	0	-
COc1ccc2c(c1OC)C(=O)N(c1cccc(/C=C/C(=O)O)c1)C2	0	0	0	0	0	-
O=S(=O)(NCc1ccc(Cl)cc1Cl)c1ccc(N2CCOCC2)nc1	0	0	0	0	0	-
O=C(OCc1ccc(F)cc1)c1ccc2c(c1)-c1ccccc1C2=O	0	0	0	0	0	-
COc1cc(SC)ccc1C(=O)Nc1ncc(Cl)cc1Cl	0	0	0	0	48	0
Fc1ccc(C2CC(c3ccccc3)n3ncnc3N2)cc1 (centres undefined)	0	0	0	0	0	-
Cc1[nH]c2ccccc2c1/C=N/Nc1nc(Nc2ccc(F)cc2)nc(N2CCOCC2)n1	0	0	0	0	53	34
COc1ccc(CCNc2oc(COc3ccc(F)cc3)nc2C#N)cc1	0	0	0	0	43	36
SMILES	tim23-1 inh	PfHsp90 set2	tim10-1 inh	Beta2AR agonist	TIM10 inh	tim10 confirm
CC[C@H](C)[C@H]1CNC(=O)C(=O)N1CC1CCN(CCc2ccccc2)CC1	-	0	-	0	-	-
CCOc1ccc(C2CC(c3ccc(F)cc3)n3ncnc3N2)cc1 (centres undefined)	0	0	0	0	40	42
COc1ccc(C/C(N)=N/OC(=O)Cc2ccccc2)cc1	0	-	0	0	52	0
COc1ccc(S(=O)(=O)N2CCN(C(=O)c3cnc(C)cn3)CC2)cc1	0	0	0	0	0	-
O=C(Nc1cccc(C(=O)N2CCCC2)c1)C1CCCCC1	-	0	-	0	-	-
O=C(Nc1nnc(CSCc2ccc(F)cc2)s1)c1ccc([N+](=O)[O-])cc1	0	0	0	0	0	-
O=C(Nc1ccc(S(=O)(=O)N2CCCCC2)cc1)c1ccccc1Cl	0	-	0	0	45	39
Cc1ccc(C)c(NC(=O)c2ccccc2C(=O)c2ccccc2)c1	0	-	0	-	41	0
Cc1nc(NCCc2ccc(O)cc2)c2nnn(Cc3ccccc3)c2n1	0	0	0	0	0	-
